In PubChem BioAssay (EPA / NIEHS):
Results filed as inconclusive are left out. Active and inactive are the calls of the source. The calls were made as follows, unless noted: active = hit-call score of the fitted dose curve at least 0.9, where 1 is the maximum; inactive = score below 0.9.

Key:
CD40, CD40 (gene 958) = test: BSK_SAg_CD40: BioMAP Diversity Plus: SAg Assay for CD40 Biomarker Activity (AID 2283088); details: primary human HUVEC with PBMC; actives raise or lower the signal
How it was run: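 HUVEC/PBMC co-culture, 24 h post-dose; CD40 by ELISA, fluorescence intensity; bidirectional fit vs DMSO negative control.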

CD69, CD69 (gene 969) = test: BSK_SAg_CD69: BioMAP Diversity Plus: SAg Assay for CD69 Biomarker Activity (AID 2283089); details: primary human HUVEC with PBMC; actives raise or lower the signal;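 as to AC50: cell surface CD69 protein quantified by ELISA with fluorescence detection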
How it was run: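 Endothelial/PBMC co-culture; chemical added; 24 h incubation; CD69 ELISA with fluorescence detection; bidirectional fit vs DMSO.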

[1] = read-out: Monocyte Chemoattractant Protein-1 (MCP1), CCL2 (gene 6347); test: BSK_SAg_MCP1: BioMAP Diversity Plus: SAg Assay for Monocyte Chemoattractant Protein-1 (MCP1) Biomarker Activity (AID 2283090); details: primary human HUVEC with PBMC; actives raise or lower the signal
How it was run: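 MCP-1 levels in the endothelial–PBMC SAg co-culture were quantified by ELISA at 24 h post-dosing; both increases and decreases versus DMSO scored. Cytotoxicity monitored by SRB total protein in parallel cultures.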

[2] = read-out: E-selectin (Homo sapiens) (UniProt P16581); test: BSK_SAg_Eselectin: BioMAP Diversity Plus: SAg Assay for Eselectin Biomarker Activity (AID 2283091); details: primary human HUVEC with PBMC; actives raise or lower the signal
How it was run: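 E-selectin ELISA readout at 24 h post-dosing in human umbilical vein endothelial cell/PBMC co-culture; gain or loss of signal fitted relative to DMSO baseline.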

[3] = read-out: Monokine induced gamma interferon (MIG), CXCL9 (gene 4283); test: BSK_SAg_MIG: BioMAP Diversity Plus: SAg Assay for Monokine induced gamma interferon (MIG) Biomarker Activity (AID 2283092); details: primary human HUVEC with PBMC; actives raise or lower the signal
How it was run: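 Measures CXCL9 protein by ELISA in a human vascular primary-cell co-culture (umbilical vein endothelium with PBMC) 24 h after chemical addition. Activity is scored up or down from the DMSO control.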

[4] = BSK_SAg_PBMCCytotoxicity: PBMC Cytotoxicity Assessment in the BioMAP Diversity Plus: SAg Assay (AID 2283093); details: primary human HUVEC with PBMC;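 also: PBMC viability measured as Alamar Blue reduction fluorescence at 546/580 nm; fitted both ways against DMSO so a hit may be loss or gain of signal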;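 as to AC50: PBMC superantigen activated with SEB plus TSST-1 one hour after compound addition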
How it was run: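 Human umbilical vein endothelial cells co-cultured with PBMC; PBMC (75,000/well) pre-treated with compound 1 h, then activated with SEB and TSST-1 (20 ng/mL final each) for 90 h. Alamar Blue added 6 h, fluorescence 546/580 nm; bidirectional fit versus DMSO.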

[5] = read-out: Interleukin-8 (IL8), CXCL8 (gene 3576); test: BSK_SAg_IL8: BioMAP Diversity Plus: SAg Assay for Interleukin-8 (IL8) Biomarker Activity (AID 2283094); details: primary human HUVEC with PBMC; actives raise or lower the signal
How it was run: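 ELISA read-out of IL-8 in a primary human vascular co-culture (umbilical vein endothelium plus PBMC), taken 24 h after compound addition. Values derive from bidirectional fits against DMSO negative controls.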

[6] = BSK_SAg_Proliferation: Cell Proliferation Assessment in the BioMAP Diversity Plus: SAg Assay (AID 2283095); details: primary human HUVEC with PBMC;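 also: relative cell number as total protein by SRB absorbance in sub-confluent culture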
How it was run: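 Cells (endothelium plus PBMC, human primary) were dosed with chemical, cultured 96 h, fixed in 10% TCA and stained with 0.1% SRB. Absorbance at 560 nm gave relative protein, fitted bidirectionally relative to DMSO.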

[7] = BSK_SAg_SRB: Viability Assessment in the BioMAP Diversity Plus: SAg Assay (AID 2283096); details: primary human HUVEC with PBMC;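 also: cells read one day after compound addition; hits may be either gain or loss of signal compared with DMSO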
How it was run: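 Endothelial/PBMC primary human co-culture; compound 24 h; fix 10% TCA, stain 0.1% SRB, A560; protein content as cytotoxicity proxy; bidirectional curve fit, DMSO = baseline.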

[8] = target: human CYP2C9, CYP2C9 (gene 1559) (UniProt P11712); test: NVS_ADME_hCYP2C9: NovaScreen (NVS) CYP450-related Enzyme Activity (ADME) Assay for human CYP2C9 (AID 2283108; active = hit-call score of the fitted dose curve at least 0.9, where 1 is the maximum)
Chain of human CYP2C9, CYP2C9 (gene 1559) (P11712 whole entry, looked up): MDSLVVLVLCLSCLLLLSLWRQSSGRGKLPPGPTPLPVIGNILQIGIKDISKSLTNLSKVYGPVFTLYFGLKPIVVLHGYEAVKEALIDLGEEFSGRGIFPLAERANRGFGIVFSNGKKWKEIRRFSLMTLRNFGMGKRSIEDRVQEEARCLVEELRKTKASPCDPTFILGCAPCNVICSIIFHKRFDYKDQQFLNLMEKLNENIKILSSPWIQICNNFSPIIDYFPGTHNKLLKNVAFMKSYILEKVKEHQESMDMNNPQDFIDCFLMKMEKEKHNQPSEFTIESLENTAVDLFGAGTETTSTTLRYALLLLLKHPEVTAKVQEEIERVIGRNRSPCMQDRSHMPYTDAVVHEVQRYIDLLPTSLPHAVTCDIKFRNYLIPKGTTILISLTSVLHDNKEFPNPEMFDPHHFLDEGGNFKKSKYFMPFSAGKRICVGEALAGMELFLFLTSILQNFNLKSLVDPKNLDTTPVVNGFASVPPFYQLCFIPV
How it was run: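 Cell-free assay of recombinant human CYP2C9 produced in Sf9 cells, with enzyme activity read by fluorescence intensity 0.75 h after compound addition. Loss of signal versus an acetonitrile negative control indicates inhibition. Primary screen used 10 uM in duplicate; actives were retested in concentration series.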

[9] = target: human CYP2B6, CYP2B6 (gene 1555) (UniProt P20813); test: NVS_ADME_hCYP2B6: NovaScreen (NVS) CYP450-related Enzyme Activity (ADME) Assay for human CYP2B6 (AID 2283101; active = hit-call score of the fitted dose curve at least 0.9, where 1 is the maximum)
Chain of human CYP2B6, CYP2B6 (gene 1555) (P20813 whole entry, looked up): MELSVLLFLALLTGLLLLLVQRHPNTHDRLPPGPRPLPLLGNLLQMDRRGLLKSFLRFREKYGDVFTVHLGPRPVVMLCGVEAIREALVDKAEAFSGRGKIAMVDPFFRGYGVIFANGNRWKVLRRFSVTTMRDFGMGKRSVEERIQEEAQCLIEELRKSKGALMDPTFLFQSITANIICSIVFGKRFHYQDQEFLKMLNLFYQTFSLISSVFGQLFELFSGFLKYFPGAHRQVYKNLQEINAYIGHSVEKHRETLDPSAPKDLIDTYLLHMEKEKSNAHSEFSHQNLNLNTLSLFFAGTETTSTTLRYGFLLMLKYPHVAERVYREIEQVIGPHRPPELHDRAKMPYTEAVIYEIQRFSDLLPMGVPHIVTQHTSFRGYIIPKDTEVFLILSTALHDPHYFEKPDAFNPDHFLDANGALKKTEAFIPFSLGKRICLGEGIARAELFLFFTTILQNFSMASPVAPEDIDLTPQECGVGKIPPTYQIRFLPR
How it was run: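 Recombinant protein, specific fluorescent substrate, read at 1 h post-dosing. Primary: single 10 uM, duplicate; follow-up: concentration series. Activity = signal loss vs acetonitrile baseline, with positive and negative controls on every plate.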

[10] = target: human CYP1A2, CYP1A2 (gene 1544) (UniProt P05177); test: NVS_ADME_hCYP1A2: NovaScreen (NVS) CYP450-related Enzyme Activity (ADME) Assay for human CYP1A2 (AID 2283102; active = hit-call score of the fitted dose curve at least 0.9, where 1 is the maximum;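 also: potency for inhibition since loss of fluorescence marks reduced CYP1A2 activity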)
Chain of human CYP1A2, CYP1A2 (gene 1544) (P05177 whole entry, looked up): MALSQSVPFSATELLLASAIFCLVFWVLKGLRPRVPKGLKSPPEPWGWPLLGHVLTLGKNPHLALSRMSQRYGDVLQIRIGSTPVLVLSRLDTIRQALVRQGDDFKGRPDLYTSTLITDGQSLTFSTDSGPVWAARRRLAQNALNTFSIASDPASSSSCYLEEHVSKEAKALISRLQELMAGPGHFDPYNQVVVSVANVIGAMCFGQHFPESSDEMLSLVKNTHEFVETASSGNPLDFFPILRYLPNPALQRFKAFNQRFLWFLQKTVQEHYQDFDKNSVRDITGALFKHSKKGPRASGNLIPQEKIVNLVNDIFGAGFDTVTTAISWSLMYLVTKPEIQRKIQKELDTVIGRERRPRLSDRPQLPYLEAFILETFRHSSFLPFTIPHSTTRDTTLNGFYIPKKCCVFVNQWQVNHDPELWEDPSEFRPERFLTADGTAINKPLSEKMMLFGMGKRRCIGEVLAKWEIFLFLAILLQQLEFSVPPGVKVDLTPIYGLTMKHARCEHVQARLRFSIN
How it was run: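 Fluorescence-intensity enzyme activity read-out, taken 0.5 h post-dosing, using insect-cell-derived recombinant CYP1A2 and specific fluorescent substrate. Acetonitrile served as negative control/baseline. Single-concentration duplicate screen at 10 uM, then concentration-response follow-up.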

[11] = target: Cytochrome P450 2C18 (Homo sapiens) (UniProt P33260); test: NVS_ADME_hCYP2C18: NovaScreen (NVS) CYP450-related Enzyme Activity (ADME) Assay for human CYP2C18 (AID 2283103)
Chain of Cytochrome P450 2C18 (Homo sapiens) (P33260 whole entry, looked up): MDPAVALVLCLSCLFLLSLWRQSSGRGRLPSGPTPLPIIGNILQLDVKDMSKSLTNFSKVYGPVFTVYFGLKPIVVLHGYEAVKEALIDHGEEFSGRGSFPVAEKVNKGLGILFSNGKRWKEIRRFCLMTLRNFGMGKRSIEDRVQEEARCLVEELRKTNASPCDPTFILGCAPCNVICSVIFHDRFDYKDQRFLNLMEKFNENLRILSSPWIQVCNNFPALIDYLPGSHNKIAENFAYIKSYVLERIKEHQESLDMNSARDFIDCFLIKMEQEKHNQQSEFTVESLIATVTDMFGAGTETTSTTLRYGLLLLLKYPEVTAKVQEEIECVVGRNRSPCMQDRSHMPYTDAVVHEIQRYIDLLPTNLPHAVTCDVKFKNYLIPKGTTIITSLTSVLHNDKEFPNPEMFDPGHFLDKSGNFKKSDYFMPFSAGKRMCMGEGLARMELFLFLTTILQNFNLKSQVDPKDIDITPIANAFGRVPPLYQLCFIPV
How it was run: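 Cell-free recombinant human CYP2C18 with fluorogenic substrate; fluorescence intensity read 0.5 h after dosing. Single-point screen at 10 uM in duplicate, then concentration-response up to 20 uM; loss of signal fitted against acetonitrile baseline.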

[12] = target: Cytochrome P450 3A4 (Homo sapiens) (UniProt P08684); test: NVS_ADME_hCYP3A4: NovaScreen (NVS) CYP450-related Enzyme Activity (ADME) Assay for human CYP3A4 (AID 2283110; active = hit-call score of the fitted dose curve at least 0.9, where 1 is the maximum)
Chain of Cytochrome P450 3A4 (Homo sapiens) (P08684 whole entry, looked up): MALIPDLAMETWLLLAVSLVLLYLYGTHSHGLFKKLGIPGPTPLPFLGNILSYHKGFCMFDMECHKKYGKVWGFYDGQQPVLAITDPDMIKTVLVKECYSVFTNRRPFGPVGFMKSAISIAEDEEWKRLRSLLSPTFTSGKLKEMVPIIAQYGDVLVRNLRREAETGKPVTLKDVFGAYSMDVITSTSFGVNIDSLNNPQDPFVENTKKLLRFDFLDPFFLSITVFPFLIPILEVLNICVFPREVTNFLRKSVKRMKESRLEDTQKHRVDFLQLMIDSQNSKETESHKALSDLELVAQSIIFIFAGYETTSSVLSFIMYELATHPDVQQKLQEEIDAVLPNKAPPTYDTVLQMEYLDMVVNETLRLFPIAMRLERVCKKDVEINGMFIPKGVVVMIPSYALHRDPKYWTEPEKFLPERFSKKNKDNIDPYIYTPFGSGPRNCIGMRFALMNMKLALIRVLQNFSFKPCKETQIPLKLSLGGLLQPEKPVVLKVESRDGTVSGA
How it was run: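 Cell-free assay using insect-cell-expressed human CYP3A4 with a fluorogenic substrate; fluorescence intensity was read 0.33 hour after dosing. Loss of signal relative to acetonitrile vehicle indicated inhibition. Primary single-concentration screen at 10 uM, in duplicate, then concentration series.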

[13] = target: human CYP19A1, CYP19A1 (gene 1588) (UniProt P11511); test: NVS_ADME_hCYP19A1: NovaScreen (NVS) CYP450-related Enzyme Activity (ADME) Assay for human CYP19A1 (AID 2283098; active = hit-call score of the fitted dose curve at least 0.9, where 1 is the maximum;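 as to AC50: potency for inhibitors seen as loss of fluorescent enzyme signal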)
Chain of human CYP19A1, CYP19A1 (gene 1588) (P11511 whole entry, looked up): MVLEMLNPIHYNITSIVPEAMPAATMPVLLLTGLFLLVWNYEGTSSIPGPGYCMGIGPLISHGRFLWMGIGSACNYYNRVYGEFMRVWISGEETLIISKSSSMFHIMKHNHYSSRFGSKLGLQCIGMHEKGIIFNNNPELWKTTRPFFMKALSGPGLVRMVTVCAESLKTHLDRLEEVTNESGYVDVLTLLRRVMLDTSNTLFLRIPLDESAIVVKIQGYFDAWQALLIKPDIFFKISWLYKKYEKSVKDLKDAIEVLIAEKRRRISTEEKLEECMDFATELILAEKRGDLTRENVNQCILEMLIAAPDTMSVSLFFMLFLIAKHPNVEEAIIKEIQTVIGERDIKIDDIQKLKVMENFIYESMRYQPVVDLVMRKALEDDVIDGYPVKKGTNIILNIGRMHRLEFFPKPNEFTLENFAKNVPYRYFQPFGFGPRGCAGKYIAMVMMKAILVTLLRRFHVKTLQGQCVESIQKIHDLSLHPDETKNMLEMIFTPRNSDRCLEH
How it was run: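 Cell-free enzyme assay with recombinant protein and a specific fluorogenic substrate, read by fluorescence intensity 0.5 h after dosing. Primary screen ran in duplicate at 10 uM; actives were retested in concentration series. Loss of signal versus acetonitrile baseline.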

[14] = target: human CYP1A1, CYP1A1 (gene 1543) (UniProt P04798); test: NVS_ADME_hCYP1A1: NovaScreen (NVS) CYP450-related Enzyme Activity (ADME) Assay for human CYP1A1 (AID 2283100; active = hit-call score of the fitted dose curve at least 0.9, where 1 is the maximum)
Chain of human CYP1A1, CYP1A1 (gene 1543) (P04798 whole entry, looked up): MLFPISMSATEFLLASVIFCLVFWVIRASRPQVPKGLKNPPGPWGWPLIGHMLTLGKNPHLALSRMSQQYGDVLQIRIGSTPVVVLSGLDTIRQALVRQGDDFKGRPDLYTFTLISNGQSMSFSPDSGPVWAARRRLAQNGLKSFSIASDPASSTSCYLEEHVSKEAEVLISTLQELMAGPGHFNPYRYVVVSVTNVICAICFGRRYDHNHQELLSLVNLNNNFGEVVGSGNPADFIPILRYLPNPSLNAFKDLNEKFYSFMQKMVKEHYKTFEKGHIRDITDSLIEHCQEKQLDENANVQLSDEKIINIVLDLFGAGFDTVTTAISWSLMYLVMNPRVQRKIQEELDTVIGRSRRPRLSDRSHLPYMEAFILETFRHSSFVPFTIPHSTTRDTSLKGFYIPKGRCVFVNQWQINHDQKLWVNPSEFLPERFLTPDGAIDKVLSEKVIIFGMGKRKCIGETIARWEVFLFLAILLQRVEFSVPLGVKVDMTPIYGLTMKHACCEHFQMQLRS
How it was run: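 Read-out: fluorescence intensity from enzymatic turnover of substrate by recombinant CYP1A1, loss of signal indicating inhibition. Incubation 1 h post-dose. Primary single-point 10 uM in duplicate; actives rerun singly with top concentration 20 uM.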

[15] = target: human CYP2J2, CYP2J2 (gene 1573) (UniProt P51589); test: NVS_ADME_hCYP2J2: NovaScreen (NVS) CYP450-related Enzyme Activity (ADME) Assay for human CYP2J2 (AID 2283106; active = hit-call score of the fitted dose curve at least 0.9, where 1 is the maximum)
Chain of human CYP2J2, CYP2J2 (gene 1573) (P51589 whole entry, looked up): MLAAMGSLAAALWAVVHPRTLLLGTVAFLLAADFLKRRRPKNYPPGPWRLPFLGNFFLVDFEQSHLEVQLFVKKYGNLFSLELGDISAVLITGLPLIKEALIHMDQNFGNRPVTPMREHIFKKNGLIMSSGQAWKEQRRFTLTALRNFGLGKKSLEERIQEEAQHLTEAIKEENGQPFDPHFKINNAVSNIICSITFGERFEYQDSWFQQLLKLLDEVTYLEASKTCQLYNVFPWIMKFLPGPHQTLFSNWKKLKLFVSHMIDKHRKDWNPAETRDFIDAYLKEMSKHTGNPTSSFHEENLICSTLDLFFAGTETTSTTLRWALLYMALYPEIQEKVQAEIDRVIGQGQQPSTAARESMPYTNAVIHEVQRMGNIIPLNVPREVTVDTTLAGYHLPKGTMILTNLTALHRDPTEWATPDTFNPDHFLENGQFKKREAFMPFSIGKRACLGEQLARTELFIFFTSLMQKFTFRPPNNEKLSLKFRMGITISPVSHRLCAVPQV
How it was run: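 Cell-free assay of recombinant CYP2J2 with a fluorogenic substrate, read 1 h after dosing; loss of signal versus acetonitrile. Primary screen at 10 uM in duplicate, then concentration-response up to 20 uM for chemicals passing threshold (e.g., 30% inhibition).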

Measured: AC50

Chain of E-selectin (Homo sapiens) (P16581 whole entry, looked up): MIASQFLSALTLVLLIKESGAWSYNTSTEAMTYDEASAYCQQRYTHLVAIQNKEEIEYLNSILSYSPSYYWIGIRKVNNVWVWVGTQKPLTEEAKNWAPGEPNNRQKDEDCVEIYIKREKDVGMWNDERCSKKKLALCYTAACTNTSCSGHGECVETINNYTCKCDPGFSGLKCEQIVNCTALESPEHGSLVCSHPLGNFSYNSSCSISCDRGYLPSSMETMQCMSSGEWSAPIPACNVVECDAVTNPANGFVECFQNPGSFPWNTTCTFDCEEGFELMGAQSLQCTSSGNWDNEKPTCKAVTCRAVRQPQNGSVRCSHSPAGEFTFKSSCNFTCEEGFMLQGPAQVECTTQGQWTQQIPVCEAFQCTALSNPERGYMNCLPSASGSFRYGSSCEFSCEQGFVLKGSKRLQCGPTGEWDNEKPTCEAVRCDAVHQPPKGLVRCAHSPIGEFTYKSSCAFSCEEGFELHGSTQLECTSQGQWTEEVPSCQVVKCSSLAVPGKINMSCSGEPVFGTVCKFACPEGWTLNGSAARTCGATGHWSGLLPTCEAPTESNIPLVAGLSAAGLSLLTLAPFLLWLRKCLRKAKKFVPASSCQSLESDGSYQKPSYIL

CC(C)C1(C)N=C(c2ncccc2C(=O)O)NC1=O (stereo not given)
not listed: [9] | [10] | [11] | [12] | [13] | [14] | [15]
inactive: all other assays above

CCCN(CC)CC1COC2(CCC(C(C)(C)C)CC2)O1 (stereo not given)
inactive: CD40, CD40 (gene 958) | CD69, CD69 (gene 969) | [1] | [3] | [7] | [8]
active: [2] 12.9 µM | [4] 12.2 µM | [5] 12.1 µM | [6] 6.99 µM

CC1(C)C(C(=O)OC(C#N)c2cccc(Oc3ccccc3)c2)C1(C)C (stereo not given)
inactive: [1] | [3] | [4] | [8]
active: CD40, CD40 (gene 958) 14.1 µM | CD69, CD69 (gene 969) 12.2 µM | [2] 13.1 µM | [5] 26.8 µM | [6] 15.3 µM | [7] 7.56 µM

COC(=O)c1c(C(F)F)nc(C(F)(F)F)c(C2=NCCS2)c1CC(C)C
inactive: CD69, CD69 (gene 969) | [1] | [3] | [5]
active: CD40, CD40 (gene 958) 24 µM | [2] 20 µM | [4] 12.1 µM | [6] 14.6 µM | [7] 32.5 µM | [9] 5.93 µM | [10] 0.561 µM | [11] 1.88 µM

CCCCOCN(C(=O)CCl)c1c(CC)cccc1CC
active: CD40, CD40 (gene 958) 30.8 µM | CD69, CD69 (gene 969) 18.3 µM | [1] 28.5 µM | [2] 18.9 µM | [3] 33.9 µM | [4] 33.2 µM | [5] 31 µM | [6] 22.2 µM | [7] 28.6 µM | [9] 8.94 µM | [11] 6.71 µM | [8] 5.52 µM | [12] 9.74 µM

OC(c1ccc(Cl)cc1)(c1ccc(Cl)cc1)C(Cl)(Cl)Cl
inactive: [13] | [12]
active: CD40, CD40 (gene 958) 29.9 µM | CD69, CD69 (gene 969) 30 µM | [1] 30.7 µM | [2] 27.2 µM | [3] 34.4 µM | [4] 20 µM | [5] 27.9 µM | [6] 15 µM | [7] 31.8 µM

CC1(C)C(C=C(Cl)Cl)C1C(=O)OC(C#N)c1cccc(Oc2ccccc2)c1 (stereo not given)
inactive: CD40, CD40 (gene 958) | CD69, CD69 (gene 969) | [1] | [2] | [3] | [4] | [5] | [13]
active: [6] 29.4 µM | [7] 6.38 µM | [8] 12.8 µM

COc1ccc(-c2ccccc2)cc1NNC(=O)OC(C)C
active: [14] 0.597 µM | [10] 0.956 µM | [11] 0.684 µM | [15] 0.407 µM | [8] 1.07 µM
not listed: [9] | [12] | [13]
inactive: all other assays above

C=CCOC(=O)C(C)(C)OC(=O)c1cc(-n2c(=O)cc(C(F)(F)F)n(C)c2=O)ccc1Cl
active: CD69, CD69 (gene 969) 6.29 µM | [2] 31.1 µM
inactive: [1] | [3] | [4] | [5] | [6] | [7]

CC(C)Oc1cccc(NC(=O)c2ccccc2C(F)(F)F)c1
active: [7] 15.1 µM | [10] 6.37 µM | [11] 2.66 µM | [8] 3.19 µM
not listed: [9] | [12] | [14] | [15]
inactive: all other assays above

CCCCC(C#N)(Cn1cncn1)c1ccc(Cl)cc1 (stereo not given)
active: [13] 0.789 µM | [14] 10.4 µM | [9] 6.49 µM | [11] 2.25 µM | [8] 8.72 µM
not listed: [10] | [12]
inactive: all other assays above

CCOP(=O)(OCC)Oc1nc(Cl)c(Cl)cc1Cl
inactive: [2] | [3] | [4] | [5]
active: CD40, CD40 (gene 958) 20 µM | CD69, CD69 (gene 969) 23.1 µM | [1] 23.9 µM | [6] 17.1 µM | [7] 20 µM | [14] 7.46 µM | [9] 8.04 µM | [10] 3.36 µM | [11] 6.11 µM

CCN(CC)c1nc(C)cc(OP(=S)(OC)OC)n1
inactive: [1] | [3] | [4] | [7] | [13]
active: CD40, CD40 (gene 958) 20 µM | CD69, CD69 (gene 969) 3.97 µM | [2] 10.5 µM | [5] 14.1 µM | [6] 37 µM | [9] 4.4 µM | [10] 1.41 µM | [8] 7.09 µM

CCNP(=S)(OC)O/C(C)=C/C(=O)OC(C)C (stereo not given)
active: [14] 2.43 µM | [9] 0.723 µM | [10] 5.76 µM | [11] 2.63 µM | [15] 1.33 µM | [8] 1.79 µM
not listed: [12] | [13]
inactive: all other assays above

N#CN=C1SCCN1Cc1ccc(Cl)nc1
active: [13] 0.933 µM
inactive: CD40, CD40 (gene 958) | CD69, CD69 (gene 969) | [1] | [2] | [3] | [4] | [5] | [6] | [7]

CC1(C)CCC(=Cc2ccc(Cl)cc2)C1(O)Cn1cncn1 (stereo not given)
active: [14] 0.908 µM | [11] 2.03 µM | [8] 0.289 µM
not listed: [9] | [10] | [12] | [13] | [15]
inactive: all other assays above
